# Data: publication PMC8384837, “Expanding the binding specificity for RNA recognition by a PUF domain”
# Changes are numbered by the printed parent chain.
# Experiments:
# Test in all cases: yeast three-hybrid, YBZ-1, SC-Leu-His + 0.5 mM 3-AT, 4 days
# Conditions in all cases: tags: N-Gal4 AD-HA kept; label: inside an RPR1-promoter hybrid RNA with tandem MS2 sites; ssRNA
# [1] = target: T1, PUM1 PUF domain R6-VYR (Homo sapiens, UniProt Q14671 828-1176, N1043V;Q1047R)
# T1 sequence: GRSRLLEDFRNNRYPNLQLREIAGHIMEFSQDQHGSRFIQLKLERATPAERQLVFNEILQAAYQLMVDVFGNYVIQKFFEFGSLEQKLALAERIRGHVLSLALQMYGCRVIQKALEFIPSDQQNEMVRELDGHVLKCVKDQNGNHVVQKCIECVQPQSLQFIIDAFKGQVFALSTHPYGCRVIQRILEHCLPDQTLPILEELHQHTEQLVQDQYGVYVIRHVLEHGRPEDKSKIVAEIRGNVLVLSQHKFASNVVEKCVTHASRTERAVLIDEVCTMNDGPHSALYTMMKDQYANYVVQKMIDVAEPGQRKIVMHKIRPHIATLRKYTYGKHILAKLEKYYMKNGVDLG
# In short: (§1)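 The interaction score is the log change in how often each variant appears, from input to selection. Frequencies came from PCR-amplified, Illumina-sequenced repeat regions of Pumilio-1 PUF domain libraries grown in strain YBZ-1 (LexA–MS2 coat fusion, HIS3 reporter) alongside matching RNA elements. Input plates were SC-Leu and selection plates were SC-Leu-His + 0.5 mM 3-AT, each for four days, and the log2 calculation used a pseudocount of 1 where a variant was absent.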
# [2] = target: PUM1 PUF domain R5-IYM (Homo sapiens, UniProt Q14671 828-1176, C1007I;R1008Y;Q1011M)
# In short: as §1
# [3] = target: T2, PUM1 PUF domain R6-SHR (Homo sapiens, UniProt Q14671 828-1176, N1043S;Y1044H;Q1047R)
# T2 sequence: T1 sequence with V216S, Y217H
# In short: as §1
# [4] = target: PUM1 PUF domain R3-VRG (Homo sapiens, UniProt Q14671 828-1176, C935V;Q939G)
# In short: as §1
# [5] = target: PUM1 PUF domain R3-DFV (Homo sapiens, UniProt Q14671 828-1176, C935D;R936F;Q939V)
# In short: as §1
# [6] = target: PUM1 PUF domain R3-SCY (Homo sapiens, UniProt Q14671 828-1176, C935S;R936C;Q939Y)
# In short: as §1
# [7] = target: T3, PUM1 PUF domain R6-DYQ (Homo sapiens, UniProt Q14671 828-1176, N1043D)
# T3 sequence: T1 sequence with V216D, R220Q
# In short: as §1
# [8] = target: PUM1 PUF domain R7-GNR (Homo sapiens, UniProt Q14671 828-1176, S1079G;E1083R)
# In short: as §1
# [9] = target: PUM1 PUF domain R5-RGC (Homo sapiens, UniProt Q14671 828-1176, C1007R;R1008G;Q1011C)
# In short: as §1
# [10] = target: PUM1 PUF domain R5-RSP (Homo sapiens, UniProt Q14671 828-1176, C1007R;R1008S;Q1011P)
# In short: as §1
sequence,measurement,setting,value
GGCUAGAACUAGUGGAUCCCCCGGCGCCCGGCGGCUCGAGCCCGGGUAAGUGAAAAUAGUCUGCAUGCCGCCGGGCGCCAUGCCUGCAGGUCGACUCUAGAAAACAUG,binding signal,[1],6.09 log2 enrichment (interaction score)
GGCUAGAACUAGUGGAUCCCCCGGCGCCCGGCGGCUCGAGCCCGGGUAAGUGUAAAUAGUCUGCAUGCCGCCGGGCGCCAUGCCUGCAGGUCGACUCUAGAAAACAUG,binding signal,[2],3.85 log2 enrichment (interaction score)
same,binding signal,[3],4.81 log2 enrichment (interaction score)
same,binding signal,[4],3.39 log2 enrichment (interaction score)
same,binding signal,[5],5.54 log2 enrichment (interaction score)
same,binding signal,[6],3.56 log2 enrichment (interaction score)
same,binding signal,[7],6.54 log2 enrichment (interaction score)
same,binding signal,[1],2.97 log2 enrichment (interaction score)
GGCUAGAACUAGUGGAUCCCCCGGCGCCCGGCGGCUCGAGCCCGGGUAAGUUUAAAUAGUCUGCAUGCCGCCGGGCGCCAUGCCUGCAGGUCGACUCUAGAAAACAUG,binding signal,[8],2.05 log2 enrichment (interaction score)
GGCUAGAACUAGUGGAUCCCCCGGCGCCCGGCGGCUCGAGCCCGGGUAAGUGUUAAUAGUCUGCAUGCCGCCGGGCGCCAUGCCUGCAGGUCGACUCUAGAAAACAUG,binding signal,[9],3.22 log2 enrichment (interaction score)
same,binding signal,[10],1.1 log2 enrichment (interaction score)
GGCUAGAACUAGUGGAUCCCCCGGCGCCCGGCGGCUCGAGCCCGGGUAAGUGCAAAUAGUCUGCAUGCCGCCGGGCGCCAUGCCUGCAGGUCGACUCUAGAAAACAUG,binding signal,[3],5.39 log2 enrichment (interaction score)
GGCUAGAACUAGUGGAUCCCCCGGCGCCCGGCGGCUCGAGCCCGGGUAAGUGUAAGUAGUCUGCAUGCCGCCGGGCGCCAUGCCUGCAGGUCGACUCUAGAAAACAUG,binding signal,[4],0.46 log2 enrichment (interaction score)
GGCUAGAACUAGUGGAUCCCCCGGCGCCCGGCGGCUCGAGCCCGGGUAAGUGUCAAUAGUCUGCAUGCCGCCGGGCGCCAUGCCUGCAGGUCGACUCUAGAAAACAUG,binding signal,[9],1.32 log2 enrichment (interaction score)
same,binding signal,[10],2.36 log2 enrichment (interaction score)
